# Values joined by “and” are separate entries in the source; they are usually repeats but may differ in a detail not shown here. Equal values may be shown once. Records with an inconclusive call do not appear. Active and inactive are the calls of the source. Unless noted, calls come from the whole dose curve; as a rule, active = well fitted curve in the direction sought with a large enough effect; inconclusive = small, poorly fitted or top-dose-only effect, or another doubt; inactive = no such curve, though single readings can be large; an effect the other way counts as inactive or inconclusive.
# How the values were obtained:
# [1] = Cell Viability - BJ (AID 421; calls by dose curve;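 note: potency is the fitted concentration of half-maximal effect; cells exposed to compound for 40 hours at 37 °C before readout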); settings: BJ fibroblast viability, qHTS
# Summary of the method: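 Normal human BJ foreskin fibroblasts, 1500/well in complete medium, treated 40 hr at 37 °C. Cellular ATP by CellTiter-Glo luminescence; normalized to DMSO and 100 uM tamoxifen, AC50 from Hill fit.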
# [2] = Cell Viability - HepG2 (AID 433; calls by dose curve;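 note: potency is the fitted concentration of half-maximal effect; potency for ATP loss meaning cytotoxicity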); settings: qHTS
# Summary of the method: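 HepG2 cells, 1500 per well, treated 40 hr at 37 °C in complete medium; viability from intracellular ATP by CellTiter-Glo luminescence. Normalized to DMSO and 100 uM tamoxifen; AC50 from Hill fit of qHTS concentration-response.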
# [3] = Cell Viability - MRC5 (AID 434; calls by dose curve;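 note: potency is the fitted concentration of half-maximal effect; potency reflects cytotoxicity seen as loss of intracellular ATP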); settings: MRC5 lung fibroblast viability, qHTS
# Summary of the method: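 MRC5 normal human lung fibroblasts, 1500 cells/well, exposed to compound for 40 hr at 37 C. Cellular ATP was read by CellTiter-Glo luminescence; data normalized to DMSO and 100 uM tamoxifen, with AC50 from Hill fits.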
# [4] = Cell Viability - SK-N-SH (AID 435; calls by dose curve;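 note: potency is the fitted concentration of half-maximal effect; compound exposure lasted 40 h at 37 °C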); settings: SK-N-SH neuroblastoma cell viability qHTS
# Summary of the method: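 SK-N-SH neuroblastoma cells (1500/well) treated 40 h at 37 °C in complete medium; viability read as cellular ATP by CellTiter-Glo luminescence. Normalized to DMSO and 100 uM tamoxifen; AC50 from Hill fits of qHTS concentration-response.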
# [5] = Cell Viability - NIH 3T3 (AID 541); settings: NIH 3T3 cell viability, qHTS; activity change, negative = cytotoxicity: at 92.2 µM (top of the series);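 note: plate controls were DMSO alone for no effect and tamoxifen positive control for full effect; nearly all actives have a fitted effect of over 25% in size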
# Summary of the method: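 NIH 3T3 mouse embryo fibroblasts (1000 cells/well) were plated in complete medium and treated with compound for 40 hr at 37 °C. Viability was read as intracellular ATP by CellTiter-Glo luminescence; AC50 values came from Hill-equation fits of concentration-response data.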
# [6] = Cell Viability - HUV-EC-C (AID 542); settings: HUV-EC-C endothelial cell viability, qHTS; series mostly up to 92.2 µM; note: % is set by controls: 0 for no effect and ±100 for the full control effect; nearly all actives have a fitted effect of over 35% in size
# Summary of the method: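 HUV-EC-C normal human vascular endothelial cells, 1000 cells/well, pre-incubated 5 hr at 37 °C, then exposed to compounds for 40 hr at 37 °C in complete medium. Viability measured as intracellular ATP by CellTiter-Glo luminescence; AC50 from Hill fits.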
# [7] = Cell Viability - H-4-II-E (AID 543); settings: H-4-II-E rat hepatoma viability; series mostly up to 92.2 µM; note: % is set by controls: 0 for no effect and ±100 for the full control effect; nearly all actives have a fitted effect of over 35% in size
# Summary of the method: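 Rat hepatoma H-4-II-E cells (1500/well) were plated, incubated 5 hr at 37 °C, then exposed to compounds for 40 hr at 37 °C. Cellular ATP was read by CellTiter-Glo luminescence; AC50 came from Hill-equation fits of concentration-response data.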
# [8] = Cell Viability - SH-SY5Y (AID 544); settings: SH-SY5Y neuroblastoma cell viability; viability change, negative = cytotoxic: at 92.2 µM (top of the series); note: nearly all actives have a fitted effect of over 55% in size
# Summary of the method: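 Human neuroblastoma SH-SY5Y cells (1500/well) in complete medium were exposed to compounds for 40 hr at 37 °C; intracellular ATP was then quantified by CellTiter-Glo luminescence after 20 min at room temperature. AC50 came from Hill-equation concentration-response fits.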
# [9] = Cell Viability - Renal Proximal Tubule (AID 545); settings: renal proximal tubule cells viability; at 91.7 µM (top of the series), primary cells of rat origin unless noted; note: nearly all actives have a fitted effect of over 40% in size
# Summary of the method: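 Rat renal proximal tubule primary cells, 1000/well, exposed to compounds for 40 hr at 37 °C in complete medium; cellular ATP read by CellTiter-Glo luminescence. AC50 from concentration-response fitted with standard Hill equation.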
# [10] = Cell Viability - Mesenchymal (AID 546); settings: mesenchymal cells viability, qHTS; series mostly up to 91.7 µM;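 note: cells exposed to compound for 40 hours before reading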
# Summary of the method: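 Human kidney mesenchymal cells from normal renal glomeruli, 1000 cells/well, rested 5 hr at 37 °C, then treated 40 hr at 37 °C in complete medium. Cellular ATP read by CellTiter-Glo luminescence; AC50 from Hill-equation fits.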
# [11] = Cellular Toxicity (caspase-3) Jurkat (AID 655); settings: Jurkat caspase-3 activation, luminescence, DMSO = 0%, tamoxifen = 100%; at 92.2 µM (top of the series);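 note: cells exposed to compound for 16 h at 37 °C before reading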
# Summary of the method: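 Jurkat cells (5000/well) in complete medium exposed 16 h at 37 C; caspase-3/7 activity read by Caspase-Glo luminescence after 20 min at room temperature. Normalized to DMSO and 100 uM tamoxifen; AC50 from Hill fits.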
# [12] = Cellular Toxicity (caspase-3) HUV-EC-C (AID 656); settings: HUV-EC-C cells, caspase-3 activation (apoptosis), vehicle = 0, 100 µM tamoxifen = 100%; series mostly up to 92.2 µM
# Summary of the method: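 HUV-EC-C cells (1000/well) in complete medium, compound-treated 16 h at 37 °C; caspase-3/7 activity read by Caspase-Glo 3/7 luminescence. Normalized to DMSO (basal) and 100 uM tamoxifen (100%); AC50 from Hill-equation concentration-response fits.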
# [13] = qHTS Assay for Identification of Small Molecule Inducers of Hypoxia Response (AID 2120; active = well fitted curve in the direction sought with a large enough effect in the signal ratio, with a control signal flat, not every such curve was filed as active; the % refers to the signal ratio; note: 0% is about no effect); settings: hypoxia response reporter cells, beta-lactamase ratio readout; series mostly up to 104 µM
# Summary of the method: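 HRE-beta-lactamase reporter in CellSensor HRE-bla ME-180 cells, 2500 cells/well in Opti-MEM with 0.5% dialyzed FBS; compounds tested as titration series, 17 h at 37 degrees C. CCF4 substrate 2.5 h at room temperature; AC50 from 460/530 nm ratio.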
# [14] = qHTS assay for small molecule agonists of retinoid X receptor alpha signaling (AID 588544); settings: HEK293T RXRa-UAS-bla, beta-lactamase reporter, 18 h; 530 nm emission
# [15] = qHTS assay for small molecule antagonists of retinoid X receptor alpha signaling (AID 588546; active = well fitted inhibition curve with a large enough effect in the signal ratio, with a control signal flat, not every such curve was filed as active; the % refers to the signal ratio;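 note: cells stimulated with 9-cis-retinoic acid as agonist; % is set by controls: 0 for no effect and ±100 for the full control effect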); settings: HEK293T RXRa-UAS-bla, beta-lactamase ratio, antagonist mode; measured here: W530 green channel, cytotoxicity proxy
# Summary of the method: (§1)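 Beta-lactamase reporter inhibition, read as CCF4 fluorescence ratio (ex 405, em 460/530 nm) after 2 h at RT. HEK293T UAS-bla cells, 2500/well, were stimulated with 9-cis-RA at 500 or 100 nM final alongside test compound for 18 h at 37 C.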
# [16] = target: Retinoic acid receptor RXR-alpha (Homo sapiens) (UniProt P19793); test: as above; settings: HEK293T RXRa-UAS-bla, beta-lactamase ratio, antagonist mode
# Chain of Retinoic acid receptor RXR-alpha (Homo sapiens) (P19793 whole entry, looked up): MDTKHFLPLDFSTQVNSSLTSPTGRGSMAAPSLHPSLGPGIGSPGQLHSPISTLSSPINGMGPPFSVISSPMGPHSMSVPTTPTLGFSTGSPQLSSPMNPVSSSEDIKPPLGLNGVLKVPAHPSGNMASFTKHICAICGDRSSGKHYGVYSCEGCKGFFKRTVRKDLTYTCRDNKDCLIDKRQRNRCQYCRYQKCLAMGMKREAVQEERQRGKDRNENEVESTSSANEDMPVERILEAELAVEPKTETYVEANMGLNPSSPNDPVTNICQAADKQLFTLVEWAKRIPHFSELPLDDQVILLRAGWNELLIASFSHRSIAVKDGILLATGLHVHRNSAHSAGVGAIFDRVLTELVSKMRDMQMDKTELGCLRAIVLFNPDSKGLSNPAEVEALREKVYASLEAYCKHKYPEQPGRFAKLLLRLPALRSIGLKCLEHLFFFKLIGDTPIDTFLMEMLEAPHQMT
# Summary of the method: as §1
# [17] = target: Peroxisome proliferator-activated receptor alpha (Homo sapiens) (UniProt Q07869); test: qHTS assay for small molecule agonists of the peroxisome proliferator-activated receptor alpha (PPARalpha) signaling pathway (AID 651778); settings: PathHunter PPARalpha complementation, chemiluminescence, 6 h; stronger effect = higher value; note: % of control where 0% means no effect
# Chain of Peroxisome proliferator-activated receptor alpha (Homo sapiens) (Q07869 whole entry, looked up, the tested form may be a part): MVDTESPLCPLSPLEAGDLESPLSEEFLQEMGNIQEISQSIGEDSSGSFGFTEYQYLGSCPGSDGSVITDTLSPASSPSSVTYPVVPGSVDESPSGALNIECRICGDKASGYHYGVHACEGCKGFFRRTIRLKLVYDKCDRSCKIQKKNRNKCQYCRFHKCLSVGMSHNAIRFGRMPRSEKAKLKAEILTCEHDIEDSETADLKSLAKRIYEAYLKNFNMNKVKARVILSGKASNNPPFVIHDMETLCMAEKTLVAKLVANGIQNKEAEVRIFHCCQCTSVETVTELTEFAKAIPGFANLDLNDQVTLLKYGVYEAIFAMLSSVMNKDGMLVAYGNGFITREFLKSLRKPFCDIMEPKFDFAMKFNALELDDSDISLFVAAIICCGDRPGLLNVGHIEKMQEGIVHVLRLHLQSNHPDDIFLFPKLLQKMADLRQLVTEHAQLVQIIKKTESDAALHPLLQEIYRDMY
# Summary of the method: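 Enzyme-fragment complementation assay in which ligand-bound PPARalpha translocates and forms an active enzyme that generates chemiluminescence. Cells were plated overnight, exposed to compound for 6 hr at 37 C, and then given detection reagent for 60 min at room temperature.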
# [18] = qHTS assay for small molecule agonists of the antioxidant response element (ARE) signaling pathway measured by Nrf2-dependant transcriptional activity - cell viability counter screen (AID 720653; active = well fitted curve in the direction sought with a large enough effect in the repeat runs; an effect the other way counts as inactive or inconclusive; note: % is set by controls: 0 for no effect and ±100 for the full control effect); settings: ARE-bla HepG2 viability, CellTiter-Glo ATP luminescence, 16 h; stronger effect = lower value
# Summary of the method: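 ARE-bla HepG2 cells treated with compounds for 16 h at 37C; this counter screen measures viability as intracellular ATP by CellTiter-Glo luminescence after 30 min at room temperature.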
# [19] = qHTS assay for cell viability of HEK293 cells (AID 743288); settings: ATP luminescence (CellTiter-Glo), 18 h; max response: stronger effect = lower value; note: % is set by controls: 0 for no effect and ±100 for the full control effect; nearly all actives have a fitted effect of over 50% in size
# Summary of the method: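 Parental HEK293 cells, 2,000 per well, preincubated at least 5 h at 37 C, then exposed to compounds in DMSO for 18 h at 37 C. Viability by CellTiter-Glo ATP luminescence after 30 min at room temperature.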
# [20] = qHTS assay for cell viability of the p53RE-bla HCT-116 cell line (AID 743292); settings: p53RE-bla HCT-116 viability, ATP luminescence, 16 h; series mostly up to 95 µM; note: % is set by controls: 0 for no effect and ±100 for the full control effect; nearly all actives have a fitted effect of over 55% in size
# Summary of the method: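 ATP-based luminescence, 16 h compound exposure at 37 C, p53RE-bla HCT-116 cells at 4,000/well.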
Structure (SMILES),Potency [1],Potency [2],Potency [3],Potency [4],"activity change, negative = cytotoxicity [5]",Potency [6],Potency [7],Potency [8],"activity change, negative = cytotoxicity [9]",outcome [10],caspase-3 activation [11],outcome [12],outcome [13],max response [14],max response [15],max response [16],max response [17],max response [18],max response [19],Potency [20]
N#CCCCl,> 92 µM (inactive),> 92 µM (inactive),> 92 µM (inactive),> 92 µM (inactive),-5.02% (inactive) and -15.1% (inactive),inactive,inactive,inactive,1.51% (inactive) and -5.91% (inactive),inactive,-0.233% (inactive) and -1.87% (inactive),inactive,inactive,5.05% and -2.32%,2.8% and 0.773%,15.2% (inactive) and 9.43% (inactive),-3.2% (inactive) and -4.12% (inactive),4.67% (inactive) and 7.37% (inactive),-10.6% (inactive) and 0.832% (inactive),inactive
O=[N+]([O-])c1ccc(Cl)c(Cl)c1,> 92 µM (inactive),> 92 µM (inactive),> 92 µM (inactive),> 92 µM (inactive),-16.5% (inactive),inactive,inactive,inactive,-5.41% [at 91.7 µM] (inactive),inactive,0.916% (inactive),inactive,inactive,1.86%,-6.04%,7.29% (inactive),-3.39% (inactive),-14.5% (inactive),7.83% (inactive),inactive
CCN(CC)c1ccccc1,> 92 µM (inactive),> 92 µM (inactive),> 92 µM (inactive),> 92 µM (inactive),4.17% (inactive),inactive,inactive,inactive,-4.65% (inactive),inactive,-0.552% (inactive),inactive,inactive,-1.24%,-5.5%,4.5% (inactive),-1.88% (inactive),7.99% (inactive),-9.99% (inactive),inactive
CCOP(=S)(OCC)SCSC(C)(C)C,> 92 µM (inactive),> 92 µM (inactive),> 92 µM (inactive),> 92 µM (inactive),1.25% (inactive),inactive,inactive,inactive,1.14% (inactive),inactive,-0.764% (inactive),inactive,inactive,19.7% and -0.121%,-10.4% and -6.52%,-12% (inactive) and 0.279% (inactive),-1.59% (inactive) and -3.9% (inactive),-1.33% (inactive) and 1.99% (inactive),-9.58% (inactive) and -1.13% (inactive),inactive
C=CCOC(C)=O,> 92 µM (inactive),> 92 µM (inactive),> 92 µM (inactive),> 92 µM (inactive),-5.94% (inactive),inactive,inactive,inactive,-1.33% (inactive),inactive,0.277% (inactive),inactive,inactive,-7.26%,-2.08%,2.59% (inactive),7.33% (inactive),-12.1% (inactive),-4.78% (inactive),inactive
ClC(Cl)(Cl)c1ccccc1,> 92 µM (inactive),> 92 µM (inactive),> 92 µM (inactive),> 92 µM (inactive),-19.1% (inactive) and -4.39% (inactive),inactive,inactive,inactive,-4.93% (inactive) and -2.74% (inactive),inactive,18.2% (inactive) and -0.502% (inactive),inactive,inactive,2.72% and -9.44%,-5.33% and -1.27%,9.82% (inactive) and 8.91% (inactive),-2.9% (inactive) and -5.05% (inactive),-1.54% (inactive) and 10.3% (inactive),-4.96% (inactive) and -3.96% (inactive),inactive
O=[N+]([O-])c1cccc2ccccc12,> 92 µM (inactive),> 92 µM (inactive),> 92 µM (inactive),> 92 µM (inactive),3.57% (inactive),inactive,inactive,inactive,-0.153% (inactive),inactive,-1.75% (inactive),inactive,inactive,-3.41% and -2.17%,-1.12% and -4.23%,5.1% (inactive) and -1.16% (inactive),-0.448% (inactive) and 0.96% (inactive),8.97% (inactive) and -15.3% (inactive),-12% (inactive) and 2.53% (inactive),inactive
C=CCOC(=O)c1ccccc1N,> 92 µM (inactive),> 92 µM (inactive),> 92 µM (inactive),> 92 µM (inactive),-10.8% (inactive),inactive,inactive,inactive,-5.75% [at 91.7 µM] (inactive),inactive,0.746% (inactive),inactive,inactive,1.54%,-12.2%,2.96% (inactive),1.13% (inactive),4.08% (inactive),8.68% (inactive),inactive
